Source: PubChem (National Center for Advancing Translational Sciences (NCATS))
RORgamma inh: qHTS for inhibitors of ROR gamma transcriptional activity | Nuclear receptor ROR-gamma (Mus musculus), P51450 | Potency, µM (top dose mostly 53.6 µM), for the others: top-dose activity change, negative = inhibition, actives largely listed as inhibitors | Drosophila S2 Gal4-RORgamma UAS-luciferase reporter, 20 h | AID 2551, 2010 | actives 5.4% (n = 310,000); note: nearly all actives have a fitted effect of over 60% in size
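Drosophila Schneider cells stably carrying a metallothionein-driven Gal4 DBD–ROR gamma fusion and a UAS-Photinus luciferase reporter were exposed to compound for 1 hr, then induced with copper sulfate (700 uM final) for 20 hr at ambient temperature before luminescence reading.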
TDP1 inh: qHTS Assay for Inhibitors of Tyrosyl-DNA Phosphodiesterase (TDP1); AID 485290, 2010; Tyrosyl-DNA phosphodiesterase 1 (Homo sapiens), Q9NUW8; recombinant TDP1, AlphaScreen DNA substrate cleavage; actives 0.28% (n = 350,000); Potency, µM (doses to about 130 µM), for inactives: at the top dose activity change, negative = inhibition, hits mostly inhibitors; note: nearly all actives have a fitted effect of over 40% in size
Target sequence (Q9NUW8 whole entry, looked up): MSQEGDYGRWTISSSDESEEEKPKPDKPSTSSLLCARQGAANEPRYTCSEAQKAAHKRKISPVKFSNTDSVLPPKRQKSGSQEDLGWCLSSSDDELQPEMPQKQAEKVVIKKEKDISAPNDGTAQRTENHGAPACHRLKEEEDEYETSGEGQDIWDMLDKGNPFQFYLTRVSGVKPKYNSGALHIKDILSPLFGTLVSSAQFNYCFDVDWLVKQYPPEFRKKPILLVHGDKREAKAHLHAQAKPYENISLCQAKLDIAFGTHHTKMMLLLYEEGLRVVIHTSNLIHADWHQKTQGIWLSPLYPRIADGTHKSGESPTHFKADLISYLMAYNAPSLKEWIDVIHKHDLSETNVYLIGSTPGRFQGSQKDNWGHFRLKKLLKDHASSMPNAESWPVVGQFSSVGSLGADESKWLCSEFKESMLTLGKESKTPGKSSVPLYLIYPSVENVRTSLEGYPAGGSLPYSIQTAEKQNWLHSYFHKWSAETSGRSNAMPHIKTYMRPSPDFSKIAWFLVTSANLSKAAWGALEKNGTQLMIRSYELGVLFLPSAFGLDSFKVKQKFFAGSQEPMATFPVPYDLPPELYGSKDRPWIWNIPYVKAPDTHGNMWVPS
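Enzyme-compound mixtures sat 15 min at room temperature, followed by a 5 min reaction with 15 nM final substrate and 10 min with AlphaScreen beads. Recombinant human Tdp1 was used at 1 nM final.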
TDP1 cell CPT: qHTS for Inhibitors of human tyrosyl-DNA phosphodiesterase 1 (TDP1): qHTS in cells in presence of CPT. chicken DT40 Tdp1-/-;hTDP1 cells + 20 nM CPT, ATP luminescence, 48 h. actives 12% (n = 420,000). Potency, µM (series often up to 46.2 µM), for the others: at the highest dose activity change, negative = growth inhibition, actives largely listed as inhibitors. AID 686979, 2013; note: nearly all actives have a fitted effect of over 55% in size
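Chicken DT40 Tdp1-/- cells stably complemented with human TDP1 were seeded at 400 cells/well in medium containing 20 nM camptothecin, exposed to pin-transferred compounds, and grown at 37 °C for at least 48 hr. Viability was read as ATP luminescence.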
VP16 counter: VP16 counterscreen qHTS for inhibitors of ROR gamma transcriptional activity | Drosophila S2 Gal4-VP16 UAS-luciferase, luminescence, 20 h | Potency, µM (top dose mostly 53.6 µM), without a hit: at the highest dose activity, negative = inhibition, hits mostly inhibitors | actives 3.5% (n = 310,000) | AID 2546, 2010;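 note: Gal4-VP16 expression switched on by copper sulfate through the metallothionein promoter; nearly all actives have a fitted effect of over 50% in size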
TDP1 cell noCPT: qHTS for Inhibitors of human tyrosyl-DNA phosphodiesterase 1 (TDP1): qHTS in cells in absence of CPT; DT40 Tdp1-/- hTDP1 cells, no CPT, ATP luminescence, 48 h; Potency, µM (titrated, usually from 46.2 µM), for the others: at the top dose activity change, negative = growth inhibition, most hits filed as inhibitors; actives 15% (n = 420,000); AID 686978, 2013; note: nearly all actives have a fitted effect of over 55% in size
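Luminescent ATP content (CellTiter-Glo) served as the growth readout. Knockout chicken DT40 cells expressing human TDP1 were exposed to compounds without camptothecin for a minimum 48 hr at 37 °C.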
Numbers without * were called inactive; ? = inconclusive; / = not tested or not shown; [ ] = another dose, or the depositor's remark. Only some compounds are listed: those with a hit (about 19% of all), similar ones and a draw of the others. Calls come from the whole dose curve; as a rule, active = well fitted curve in the direction sought with a large enough effect; inconclusive = small, poorly fitted or top-dose-only effect, or another doubt; inactive = no such curve, though single readings can be large; an effect the other way counts as inactive or inconclusive. % is set by controls: 0 for no effect and ±100 for the full control effect; potency is the fitted concentration of half-maximal effect.

SMILES	RORgamma inh	TDP1 inh	TDP1 cell CPT	VP16 counter	TDP1 cell noCPT
O=c1[nH]c2cc3c(cc2cc1C(c1nnnn1C1CCCC1)N1CCCc2ccccc21)OCCO3 (configuration not stated)	-29%	11%	-1%	0%	-13%
COCCNc1nc(N)c([N+](=O)[O-])c(NC2CCCCC2)n1	-11%	/	?	-6%	4%
Cc1ccc(-n2ncc(C(=O)NCc3ccco3)c2C2CCN(C(=O)OC(C)(C)C)CC2)cc1	/	-2%	18µM*	/	18µM*
CCOC(=O)OC(C)OC1=C(C(=O)Nc2ccccn2)N(C)S(=O)(=O)c2ccccc21 (configuration not stated)	-2%[10 µM]	9%	?	-4%	2.1µM*
CC1(C)C(=O)N(c2ccccc2)C1c1ccccc1O (configuration not stated)	-12%	/	?	2%	16µM*
CC(=O)c1c(C(C)=O)c(C)n(NC(=O)c2ccc(Cl)cc2)c1C	-39%	0%	?	-8%	2%
Cc1ccc(NC(=O)c2cc(C)n(-c3cccc(C)c3)c2C)cc1	-39%	4%	?	-26%	21µM*
FC(F)(F)c1cc(-c2ccccc2)nc(-n2cncn2)n1	-25%	3%	-5%	4%[0.365 µM]	-7%
COc1ccccc1N1CCN(C(=O)CCS(=O)(=O)c2cc(Br)cc3c2N(C(C)=O)CC3)CC1	/	-6%	?	/	?
CCc1c(O)c(/C(C)=N\O)c(=O)n(-c2ccccc2)c1-c1ccccc1	?	4%	16%	35µM*	3%
C/C(=N\NC(=O)c1nnn(-c2nonc2N)c1-c1cccs1)c1ccc(C)cc1	-39%	2%	-11%	-26%	-12%
Cc1ccnc(Nc2nc(-c3ccc(O)cc3O)cs2)c1	0.71µM*	/	?	2.2µM*	3%
Cc1ccc(Cc2c(-c3ccc(Cl)cc3)nc3cc(C)ccn23)cc1	/	/	?	/	18µM*
CS(=O)(=O)NCCNc1ccc(C(F)(F)F)cc1[N+](=O)[O-]	30%	-1%	-1%	-1%	-6%
COc1cc2ccccc2cc1C(=O)NC(=S)Nc1cc(C(=O)O)ccc1C	18%	1%	-21%	-13%	?
Cc1ccccc1CN1C(=O)c2ccccc2S(=O)c2ccc(C(=O)NCc3ccc(Cl)cc3)cc21 (configuration not stated)	/	8%	?	/	?
COC(=O)c1ccc2nc(NC(=O)C3CCCCC3)sc2c1	-17%	5%	?	-2%	11%
Cc1nc2c(-c3ccccc3)cnn2c(N)c1-c1ccccc1	0.79µM*	/	-28%	?	?
CC1CCC(Nc2nc3c(-c4cccc(C(F)(F)F)c4)nnn3c3ccccc23)CC1 (configuration not stated)	/	9%	?	/	29µM*
COc1ccc(OC)c(NC(=O)c2sc3ncnc(N4CCN(c5ccccn5)CC4)c3c2C)c1	-23%	4%	?	-6%	21µM*
CCOc1ccc(NC(=S)NC(=O)c2cccnc2)c([N+](=O)[O-])c1	20µM*	6%	4%	18µM*	-1%
Cc1nn(C)c(C)c1S(=O)(=O)N1CCCC(C(=O)N2CCN(c3ccccc3)CC2)C1 (configuration not stated)	?	7%	16µM*	-6%	23µM*
Cc1ccc(N(CC(O)Cn2nc(C)cc2C)S(=O)(=O)c2ccc3ccccc3c2)cc1 (configuration not stated)	?	2%	?	?	18µM*
NS(=O)(=O)c1cccc(NC(=O)c2cc(-c3cccs3)nc3ccccc23)c1	2%	5%	21µM*	-13%	15µM*
CCc1nc2c(OCC(=O)c3ccc(Cl)cc3Cl)cccn2c1N(C)C(=O)c1cccs1	/	/	16µM*	/	18µM*
SMILES	RORgamma inh	TDP1 inh	TDP1 cell CPT	VP16 counter	TDP1 cell noCPT
COc1ccc(CNC(=O)c2cccn2-c2nnc(N3CCCCC3)s2)c(OC)c1	/	0%	?	/	23µM*
COc1cccc(-n2cc(-c3ccc(F)cc3)[nH]c2=S)c1	1.3µM*	/	?	?	-16%
CCOC(=O)C1CCCN(C2CC(=O)N(c3ccc(C(C)C)cc3)C2=O)C1 (configuration not stated)	27%	4%	?	?	?
CCc1ccccc1NC(=O)COC(=O)c1c(C)nsc1NC	/	0%	7.3µM*	/	2.9µM*
CC(NC(=O)COC(=O)CN1C(=O)C2CCCCC2C1=O)c1ccccc1 (configuration not stated)	/	0%	-26%	/	-14%
COc1ccc(CNC(=O)CC2C[C@H](C(=O)N3CCCCC3)[C@@]3(C)c4[nH]c5ccccc5c4CCN3C2=O)cc1OC (some centres not stated)	/	3%	?	/	?
CCOC(=O)C1=C(C)NC(=S)NC1c1cccc(O)c1 (configuration not stated)	-16%	11%	-68%	0%	?
CNc1nc(-c2cccc(C#N)c2)nc2ccccc12	9%	/	?	15%	?
COc1ccc(-c2c(-c3cc(OC)cc(OC)c3)n(C)c3ccc(-c4ccc(S(N)(=O)=O)cc4)cc23)cc1	/	3%	10µM*	/	4.1µM*
Nc1nc(Cl)cc(Nc2ccccc2Cl)n1	-5%	/	-12%	11%	-7%
Cc1c(C(=O)N2CCCCC2)c(S(=O)(=O)NCc2ccccc2Cl)c(C)n1C	1%	9%	23µM*	-6%	?
Cc1cc(C(=O)COC(=O)c2ccc(N)c([N+](=O)[O-])c2)c(C)n1-c1ccc2c(c1)OCO2	?	6%	9.2µM*	?	5.8µM*
O=C(Nc1ccc(Cl)c(Cl)c1)c1ccc2c(c1)OCO2	/	-1%	14%	/	?
COc1ccc(C2CC(=O)c3cnc4c(-c5ccccc5)c(C)nn4c3C2)cc1OC (configuration not stated)	/	3%	?	/	?
COC(=O)c1c(C)oc2ccc(N(C(=O)Oc3ccccc3)S(=O)(=O)c3ccc(C(C)(C)C)cc3)cc12	/	3%[12.3 µM]	3.7µM*	/	1.5µM*
COCCNc1c(-c2ccc(OC)cc2)nc2ccc(Cl)cn12	?	3%	?	11%	?
O=C(COC(=O)/C=C/c1ccccc1[N+](=O)[O-])NC1CC1	-1%	1%	?	-7%	21µM*
